Experimental data as given in PubChem BioAssay AID1159580 (chemical genetic matrix, 2015).
About 2,000 (36%) of roughly 5,500 compounds were called active. Not shown: some 18% with an inconclusive outcome. No stated cut-off is given here; in the data, active means normalized growth mostly below about 0.91 (no sharp cut-off); inconclusive means no clear call, values can overlap the other calls; inactive means mostly above about 0.92. This is one part of the list.

Test: chemical genetic growth profiling, strain panel (AID 1159580);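 further: tested at 20 µM; growth read once vehicle control cultures reached saturation at 30 °C; 1 = growth at the plate median or of vehicle wells; lower values mean less growth of the strain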
Details: growth OD

Measured: normalized growth

COC(=O)C(N)CS (configuration not stated)
active: S. cerevisiae deletion strains, locus YLR268W, strain sec22, active compounds read low 0.871 | S. cerevisiae deletion strains, locus YNL307C, strain MCK1, active compounds read low 0.797 | S. cerevisiae deletion strains, locus YPR163C, strain tif3, active compounds read low 0.887
inactive: S. cerevisiae deletion strains, locus YJR075W, strain HOC1, active compounds read low 0.977 | S. cerevisiae deletion strains, locus YKL009W, strain mrt4, active compounds read low 1.02 | S. cerevisiae deletion strains, locus YKL068W, active compounds read low 0.99 | S. cerevisiae deletion strains, locus YKL085W, strain MDH1 (second series), active compounds read low 0.992 | S. cerevisiae deletion strains, locus YKL085W, strain MDH1, active compounds read low 0.992 | S. cerevisiae deletion strains, locus YKL160W, strain elf1, active compounds read low 1.02 | S. cerevisiae deletion strains, locus YKL190W, strain CNB1, active compounds read low 0.998 | S. cerevisiae deletion strains, locus YKR001C, strain vps1, active compounds read low 0.924 | S. cerevisiae deletion strains, locus YKR026C, strain gcn3, active compounds read low 0.985 | S. cerevisiae deletion strains, locus YKR091W, strain srl3, active compounds read low 0.99 | S. cerevisiae deletion strains, locus YLL001W, strain dnm1, active compounds read low 0.948 | S. cerevisiae deletion strains, locus YLL026W, active compounds read low 0.978 | S. cerevisiae deletion strains, locus YLL041C, strain sdh2, active compounds read low 0.985 | S. cerevisiae deletion strains, locus YLR027C, strain aat2, active compounds read low 0.988 | S. cerevisiae deletion strains, locus YLR039C, strain RIC1, active compounds read low 0.897 | S. cerevisiae deletion strains, locus YLR058C, strain SHM2, active compounds read low 0.99 | S. cerevisiae deletion strains, locus YLR102C, strain apc9, active compounds read low 0.98 | S. cerevisiae deletion strains, locus YLR113W, strain HOG1, active compounds read low 0.972 | S. cerevisiae deletion strains, locus YLR221C, strain rsa3, active compounds read low 0.961 | S. cerevisiae deletion strains, locus YLR258W, strain gsy2, active compounds read low 1 | S. cerevisiae deletion strains, locus YLR262C, strain YPT6 (second series), active compounds read low 0.926 | S. cerevisiae deletion strains, locus YLR262C, strain YPT6, active compounds read low 0.943 | S. cerevisiae deletion strains, locus YLR320W, strain mms22, active compounds read low 0.92 | S. cerevisiae deletion strains, locus YLR330W, strain CHS5, active compounds read low 0.993 | S. cerevisiae deletion strains, locus YLR342W, strain FKS1 (second series), active compounds read low 0.938 | S. cerevisiae deletion strains, locus YLR342W, strain FKS1, active compounds read low 0.984 | S. cerevisiae deletion strains, locus YLR357W, strain rsc2, active compounds read low 0.947 | S. cerevisiae deletion strains, locus YLR370C, strain arc18, active compounds read low 0.996 | S. cerevisiae deletion strains, locus YLR371W, strain rom2, active compounds read low 0.967 | S. cerevisiae deletion strains, locus YLR384C, strain iki3, active compounds read low 0.992 | S. cerevisiae deletion strains, locus YLR418C, strain cdc73, active compounds read low 0.888 | S. cerevisiae deletion strains, locus YML016C, strain PPZ1, active compounds read low 0.989 | S. cerevisiae deletion strains, locus YML032C, strain rad52, active compounds read low 0.962 | S. cerevisiae deletion strains, locus YML120C, strain ndi1, active compounds read low 0.949 | S. cerevisiae deletion strains, locus YML124C, strain tub3, active compounds read low 0.985 | S. cerevisiae deletion strains, locus YMR058W, strain fet3, active compounds read low 0.963 | S. cerevisiae deletion strains, locus YMR078C, strain ctf18, active compounds read low 0.968 | S. cerevisiae deletion strains, locus YMR125W, strain sto1, active compounds read low 1.01 | S. cerevisiae deletion strains, locus YMR129W, active compounds read low 1 | S. cerevisiae deletion strains, locus YMR205C, strain PFK2, active compounds read low 0.957 | S. cerevisiae deletion strains, locus YMR223W, strain ubp8, active compounds read low 0.965 | S. cerevisiae deletion strains, locus YMR231W, strain pep5, active compounds read low 0.981 | S. cerevisiae deletion strains, locus YMR263W, strain SAP30, active compounds read low 0.984 | S. cerevisiae deletion strains, locus YMR307W, strain GAS1, active compounds read low 1 | S. cerevisiae deletion strains, locus YNL067W, strain RPL9B, active compounds read low 0.968 | S. cerevisiae deletion strains, locus YNL071W, strain lat1, active compounds read low 0.968 | S. cerevisiae deletion strains, locus YNL128W, strain TEP1, active compounds read low 0.983 | S. cerevisiae deletion strains, locus YNL153C, strain GIM3, active compounds read low 0.991 | S. cerevisiae deletion strains, locus YNL183C, strain NPR1, active compounds read low 1 | S. cerevisiae deletion strains, locus YNL209W, strain ssb2, active compounds read low 1.01 | S. cerevisiae deletion strains, locus YNL233W, strain BNI4, active compounds read low 0.955 | S. cerevisiae deletion strains, locus YNL248C, strain rpa49, active compounds read low 0.984 | S. cerevisiae deletion strains, locus YNL250W, strain rad50, active compounds read low 0.98 | S. cerevisiae deletion strains, locus YNL271C, strain bni1, active compounds read low 0.98 | S. cerevisiae deletion strains, locus YNL298W, strain CLA4, active compounds read low 0.991 | S. cerevisiae deletion strains, locus YNL322C, strain KRE1 (second series), active compounds read low 1 | S. cerevisiae deletion strains, locus YNL322C, strain KRE1, active compounds read low 1 | S. cerevisiae deletion strains, locus YNR049C, strain mso1, active compounds read low 0.986 | S. cerevisiae deletion strains, locus YNR052C, strain pop2, active compounds read low 0.973 | S. cerevisiae deletion strains, locus YOL006C, strain TOP1, active compounds read low 0.896 | S. cerevisiae deletion strains, locus YOL012C, strain htz1 1.21 | S. cerevisiae deletion strains, locus YOL147C, strain pex11, active compounds read low 0.984 | S. cerevisiae deletion strains, locus YOR001W, strain rrp6, active compounds read low 0.929 | S. cerevisiae deletion strains, locus YOR061W, strain CKA2, active compounds read low 0.989 | S. cerevisiae deletion strains, locus YOR069W, strain VPS5, active compounds read low 0.991 | S. cerevisiae deletion strains, locus YOR070C, strain gyp1, active compounds read low 0.999 | S. cerevisiae deletion strains, locus YOR080W, strain dia2, active compounds read low 0.979 | S. cerevisiae deletion strains, locus YOR083W, strain WHI5, active compounds read low 0.988 | S. cerevisiae deletion strains, locus YOR106W, strain vam3, active compounds read low 0.949 | S. cerevisiae deletion strains, locus YOR136W, strain idh2, active compounds read low 0.978 | S. cerevisiae deletion strains, locus YOR144C, strain elg1, active compounds read low 0.979 | S. cerevisiae deletion strains, locus YOR184W, strain ser1, active compounds read low 0.911 | S. cerevisiae deletion strains, locus YOR231W, strain MKK1, active compounds read low 1 | S. cerevisiae deletion strains, locus YOR265W, strain rbl2, active compounds read low 0.992 | S. cerevisiae deletion strains, locus YOR270C, strain vph1, active compounds read low 0.805 | S. cerevisiae deletion strains, locus YOR290C, strain snf2, active compounds read low 1.02 | S. cerevisiae deletion strains, locus YOR316C, strain cot1, active compounds read low 0.987 | S. cerevisiae deletion strains, locus YPL051W, strain arl3, active compounds read low 1.01 | S. cerevisiae deletion strains, locus YPL055C, strain LGE1, active compounds read low 0.993 | S. cerevisiae deletion strains, locus YPL078C, strain atp4, active compounds read low 1.01 | S. cerevisiae deletion strains, locus YPL106C, strain sse1, active compounds read low 1.03 | S. cerevisiae deletion strains, locus YPL240C, strain hsp82, active compounds read low 0.987 | S. cerevisiae deletion strains, locus YPL241C, strain CIN2, active compounds read low 0.996 | S. cerevisiae deletion strains, locus YPL256C, strain CLN2, active compounds read low 1.05 | S. cerevisiae deletion strains, locus YPR119W, strain clb2, active compounds read low 0.977 | S. cerevisiae deletion strains, locus YPR141C, strain kar3, active compounds read low 0.979 | S. cerevisiae deletion strains, locus YPR167C, strain met16, active compounds read low 0.98 | S. cerevisiae deletion strains, strain wtn01, active compounds read low 0.967 | S. cerevisiae strains, strain wild type, active compounds read low 0.983
